Measured values reported in PubChem BioAssay AID1224853 (National Center for Advancing Translational Sciences (NCATS), 2016).
Inconclusive results are not listed. Unmarked numbers belong to inactive results. Activity calls are given as the source filed them. Calls come from the whole dose curve; as a rule, active = well fitted inhibition curve with a large enough effect; inconclusive = small, poorly fitted or top-dose-only effect; inactive = no such curve, though single readings can be large or run the other way.

Assay: Confirmation assay for measurement of the activity of small molecule inhibitors on Zika virus induced Caspase-3 activity in human astrocytoma cells
Conditions: SNB-19 ZIKV-induced caspase-3/7, luminescence, 6 h; series mostly up to 46.1 µM; activity change, negative = inhibition: at the top concentration
Text: National Center for Advancing Translational Sciences [NCATS] Johns Hopkins University School of Medicine Florida State University Assay Overview: Increase in the Caspase-3 activity indicates an activation of apoptosis cell death pathway caused by Zika virus infection in certain types of neuronal cells including human neural progenitor cells (hNPCs), astrocytes, and astrocytoma cell line (SNB-19). This cell-based caspase-3 activity assay measures the increased caspase-3 activity in the astrocytoma cell line (SNB-19) after a 6-hour Zika virus infection with a luminescence readout. A decrease in the luminescence signal in this assay by small molecule treatment indicates an inhibitory effect of that small molecule on the Zika virus induced caspase-3 activity that may correlate with its effect on reduction of Zika virus caused cell death.
Assay Protocol Summary: The medium for SNB-19 cells is composed of RPMI 1640 (ATCC, Cat.# 30-2001), 10% fetal bovine serum (FBS) (GE healthcare Life Sciences, Cat.# SH30071.03), and 1% Pen/Strep (Gibco, Cat.# 15140-122). A Caspase-Glo 3/7 assay kit (catalog number G8092; Promega, Madison, WI) was used to detect caspase-3 activity induced by Zika virus infection in human cells. The reagent mixture was reconstituted as described in the protocol from the manufacturer. Polystyrene tissue culture treated and PDL coated white plates were obtained from Greiner Bio-One (Monroe, NC). Cells were seeded in 384- or 1536-well assay plates and cultured at 37 C with 5% CO2 for 16 to 20 hours. The typical cell seeding density in the 1536-well plate assay is 250 cells/well in 3ul medium for SNB-19 cells in tissue culture treated plates. Compounds were added to cells and incubated for one hour before addition of ZIKV solution to cells (2 FFU/cell). After incubation at 37 C with 5% CO2 for 6 hours, the reagent mixture of Caspase-Glo 3/7 assay kit was added to each well, followed by incubation at room temperature for 30 minutes. The luminescence intensity of the assay plates was measured using a ViewLux plate reader (PerkinElmer). Data were normalized by using the cell-containing wells without ZIKV as a negative control (0% induction of caspase 3/7 activity) and wells containing ZIKV infected cells (Caspase-3 activity induced) as a positive control (100% induction of caspase 3 activity). The percentage inhibitions of the increased Caspase-3 activity by small molecule inhibitors were then calculated.

SMILES | Potency | activity change, negative = inhibition [%]
COCCn1c2c([n+](Cc3cnccn3)c1C)C(=O)c1ccccc1C2=O | 4.89 µM (active) | –
CN1CC(=O)N2C(Cc3c([nH]c4ccccc34)[C@H]2c2ccc3c(c2)OCO3)C1=O (stereo not given in full) | – | 1.76
CCC(C)SSc1ncc[nH]1 (stereo not given) | – | 1.05
O=C1C[C@@H](c2ccc(O)cc2)Oc2cc(O)cc(O)c21 | 15.5 µM (active) | –
C[C@@H]1CCN(C(=O)CC#N)C[C@H]1N(C)c1ncnc2[nH]ccc12 | – | 5.55
CC(C(=O)O)c1ccc(C(=O)c2cccs2)cc1 (stereo not given) | 17.3 µM (active) | –
Cc1cc(O)c2c(c1)C(=O)c1cc(O)cc(O)c1C2=O | 4.89 µM (active) | –
O=C(CS)Nc1ccccc1 | – | 11.3
CC1=C(CO)C(=O)O[C@@H]([C@@H](C)[C@H]2CC[C@H]3[C@@H]4C[C@H]5O[C@]56[C@@H](O)C=CC(=O)[C@]6(C)[C@@H]4CC[C@]23C)C1 | – | -1.09
Cc1cc(O)c2ccccc2c1O | – | -11.1
CCCCC1C(=O)N(c2ccccc2)N(c2ccc(O)cc2)C1=O (stereo not given) | – | 22.7
N[C@H](CSC(c1ccccc1)(c1ccccc1)c1ccccc1)C(=O)O | – | 14.3
COc1cccc(-c2cc(=O)c3ccccc3o2)c1N | 7.74 µM (active) | –
Cc1ccc(O)c(N=Nc2ccccc2)n1 | 5.48 µM (active) | –
COc1cccc(-c2ccc(NC(=O)C3=C(C(=O)O)CCC3)c(F)c2)c1 | 3.46 µM (active) | –
CC(C)Oc1ccc2c(=O)c(-c3ccccc3)coc2c1 | 12.3 µM (active) | –
CC(=C(CCOC(=O)C(C)C)SSC(CCOC(=O)C(C)C)=C(C)N(C=O)Cc1cnc(C)nc1N)N(C=O)Cc1cnc(C)nc1N | – | -17
CC(C(=O)O)c1ccc(-c2ccccc2)c(F)c1 (stereo not given) | – | -11.9
O=S(=O)(O)CCSSCCS(=O)(=O)O | – | -3.31
CC(C)OC(=O)CCCC=CC[C@@H]1[C@H](C=C[C@@H](O)COc2cccc(C(F)(F)F)c2)[C@H](O)C[C@@H]1O | – | 16.3

SMILES | Potency | activity change, negative = inhibition [%]
O=C1NC(=O)C(=Cc2ccc(-c3ccc(F)cc3)o2)S1 | 13.8 µM (active) | –
CC=CC[C@@H](C)C(=O)[C@H]1C(=O)N[C@@H](C(C)C)C(=O)N(C)CC(=O)N(C)[C@@H](CC(C)C)C(=O)N[C@@H](C(C)C)C(=O)N(C)[C@@H](CC(C)C)C(=O)N[C@@H](C)C(=O)N[C@H](C)C(=O)N(C)[C@@H](CC(C)C)C(=O)N(C)[C@@H](CC(C)C)C(=O)N(C)[C@@H](C(C)C)C(=O)N1C | – | 9.07
COc1ccc(NC(=O)/C=C/c2ccc(Cl)cc2)cc1 | 3.46 µM (active) | –
O=C(O)[C@@H](c1ccc(OCc2ccc3ccccc3n2)cc1)C1CCCC1 | 13.8 µM (active) | –
O=C(O)[C@H](CC(=O)N1C[C@@H]2CCCC[C@H]2C1)Cc1ccccc1 | – | -6.96
O=C(Nc1ccc(C(=O)O)c(O)c1)c1ccccc1 | 6.15 µM (active) | –
O=C(Nc1ncc([N+](=O)[O-])s1)c1cccs1 | 1.73 µM (active) | –
Oc1ccc(/C=C/c2cc(O)cc(O)c2)cc1 | 13.8 µM (active) | –
CC(O)=C(C#N)C(=O)Nc1ccc(C(F)(F)F)cc1 | 0.869 µM (active) | –
NC1CCC(Nc2nc(Nc3ccc(C(=O)N4CCCCC4)cc3)c3ncn(-c4cccc(F)c4)c3n2)CC1 (stereo not given) | – | 99.3
COc1cc2nc(N3CCN(C(=O)C4CCCO4)CC3)nc(N)c2cc1OC (stereo not given) | 17.3 µM (active) | –
O=C(O)CCC(=O)c1ccc(-c2ccccc2)cc1 | 24.5 µM (active) | –
CC1(C)Cc2c(sc(NC(=S)NC(=O)c3ccccc3)c2C(=O)O)CO1 | – | -0.0994
COc1ccc(CC2=NN3C([C@@H](CCc4ccccc4)[C@@H](C)O)=NC(C)C3C(=O)N2)cc1OC (stereo not given in full) | – | 40.2
O=C1C(Cl)=C(NCCN2CCOCC2)C(=O)c2ncccc21 | 5.48 µM (active) | –
C[C@H](NC(=O)C(=O)Nc1ccccc1C(C)(C)C)C(=O)N[C@@H](CC(=O)O)C(=O)COc1c(F)c(F)cc(F)c1F | 0.615 µM (active) | –
Nc1ccc(O)c(C(=O)O)c1 | – | -11.2
CN1CC(=O)N/C1=N/C(=O)Nc1cccc(Cl)c1 | 6.9 µM (active) | –
O=C(OCc1ccccc1)c1ccc(O)cc1 | 19.5 µM (active) | –
O=C(O)c1ccccc1NCCc1ccccc1 | – | -28.5
